Screening data deposited in PubChem BioAssay by National Center for Advancing Translational Sciences (NCATS).
CHX counter: counter-screen for Shiga toxin inhibitors: cycloheximide protein synthesis inhibition; cell reporter, cycloheximide protein synthesis inhibition counterscreen; max response, %; 300,000 compounds, 12% hits; AID 2314; in the data active = max response mostly above about 13%, no sharp cut-off; inactive = mostly below about 14%; note: read at 38.3 µM for the half of the compounds with a filed dose; 0% is about no effect
SARS PLP yeast: blocks SARS-CoV papain-like protease in a yeast assay; S. cerevisiae expressing SARS-CoV PLpro, growth rescue; Potency, µM (series often up to 32.9 µM), without a hit: top-dose activity, positive = growth rescue, most hits filed as activators; 330,000 compounds, 0.19% hits; calls by dose curve; note: potency is the fitted concentration of half-maximal effect; 0% is about no effect; nearly all actives have a fitted effect of over 55% in size
Pf growth 96h: P. falciparum growth inhibition at 96 hours; P. falciparum luciferase reporter growth, 96 h; Potency, µM (doses to about 28.7 µM), inactives show top-dose activity change, negative = inhibition, most hits filed as inhibitors; 320,000 compounds, 6.9% hits; AID 504834; note: potency is the fitted concentration of half-maximal effect; % is set by controls: 0 for no effect and ±100 for the full control effect
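Delayed-death screen, second-generation endpoint: infected erythrocytes, 2% hematocrit, 0.05% parasitemia final; 96 hours at 37 C, 5% CO2; luciferase detection reagent; luminescence decrease equals reduced growth.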
Shiga inhibitor: inhibitors of Shiga toxin in Vero cells; Vero cells, Shiga toxin protein synthesis inhibition reporter; inhibition, % at 38.7 µM; 290,000 compounds, 9.2% hits; AID 2315; in the data active = inhibition mostly above about 28%, no sharp cut-off; inactive = mostly below about 43%; note: 0% is about no effect
Pf growth 48h: inhibits P. falciparum growth in the first generation, 48 h; P. falciparum luciferase growth in erythrocytes, 48 h; Potency, µM (titrated, usually from 28.7 µM), without a hit: at the highest dose activity change, negative = inhibition, usual class: inhibitors; 310,000 compounds, 5.9% hits; note: potency is the fitted concentration of half-maximal effect; % is set by controls: 0 for no effect and ±100 for the full control effect
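Growth was read as firefly luciferase luminescence after a 48 h, 37 C, 5% CO2 exposure of compounds to reporter-bearing P. falciparum cultures (0.1% parasitemia, 2% hematocrit final) in Albumax-supplemented RPMI 1640.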
AMA1 RON2 block: disrupts binding of P. falciparum AMA1 to RON2; 360,000 compounds, 0.2% hits; Potency, µM (highest dose often 58.2 µM), inactives show top-dose activity change, negative = inhibition, hits mostly inhibitors; AID 720542; AlphaScreen AMA1-biotinylated RON2 peptide binding;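 note: potency is the fitted concentration of half-maximal effect; 0% = vehicle wells and -100% = peptide control; nearly all actives have a fitted effect of over 45% in size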
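AMA1 (3D7) with his tag at 25 nM final met compounds first, then biotinylated RON2 peptide at 25 nM; detection used donor plus acceptor beads, 10 µg/mL apiece, read by AlphaScreen after 30 min at room temperature.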
* marks the source's active call; other numbers are inactive results; ? = inconclusive; . = no result given; [ ] = remark or other dose. Sampled rows, rich in hits. Any-hit rate of the full collection: about 19%. Unless noted, calls come from the whole dose curve; as a rule, active = well fitted curve in the direction sought with a large enough effect; inconclusive = small, poorly fitted or top-dose-only effect, or another doubt; inactive = no such curve, though single readings can be large; an effect the other way counts as inactive or inconclusive.

SMILES	CHX counter	SARS PLP yeast	Pf growth 96h	Shiga inhibitor	Pf growth 48h	AMA1 RON2 block
CCOc1cc(S(=O)(=O)N2CC=C(c3ccc(F)cc3)CC2)c(OCC)cc1-n1cnnn1	2	-4%	?	-8	7.4µM*	8%
COC(=O)c1sccc1NC(=O)Nc1cccc(F)c1	9.4*	-2%	35%	51	14%	?
O=C1c2ccccc2-c2onc3ccc(NCCCn4ccnc4)c1c23	-2	-9%	13µM*	-7	.	24µM*
Cc1ccc(S(=O)(=O)NCc2ccccc2)cc1C(=O)NC1CCCCC1	-1	0%	98%	28	-17%	-1%
COc1ccccc1C1CC(c2cccc(NS(C)(=O)=O)c2)=NN1S(=O)(=O)c1ccccc1 (centres undefined)	-2	7%	?	-8	?	2%
Cn1cccc1/C=C1\C(=O)NC(=O)N(Cc2ccco2)C1=O	11	2%	2%	-13	-14%	-23%
CC1(C(=O)Nc2cccc3ccccc23)CCN1C(=O)Cc1ccc(Cl)cc1Cl (centres undefined)	.	.	.	.	.	-4%
CC(=O)Nc1ccc2nc(CN3CCC(CO)(CCc4ccccc4)CC3)ccc2c1	1	1%	-6%	18	?	-9%
CCOc1ccc(C(CC(=O)O)NC(=O)Cc2ccc(Cl)cc2)cc1 (centres undefined)	-2	0%	3.3µM*	-10	5%	3%
CCOC(=O)C(O)(c1ccc(N(C)C(=O)c2ccc(Cl)c(Cl)c2)cc1)C(F)(F)F (centres undefined)	-4	?	10µM*	-4	?	0%
Cc1ccc(NC(=O)NC2CCCN2S(=O)(=O)c2ccc(Cl)cc2)cc1 (centres undefined)	9	-2%	.	-23	8%	-14%
CCC1=C(OC(=O)N(CC)CC)N2C(=O)OC(=NCCOC)[C@]2(Cc2ccccc2)[C@H]2C1=CC[C@H]1C(=O)N(CC(=O)OC)C(=O)[C@H]12	11	2%	?	-8	9.3µM*	-8%
O=C(Nc1ccc2c(c1)OCO2)c1cc(-c2ccccc2Cl)on1	24*	0%	?	89*	182%	-1%
C=CCn1c(SCC(=O)c2ccc(O)c(O)c2)nnc1-c1cccc(OC)c1	.	1%	?	.	?	35%
Cc1cc(-c2nnc3n2CCCCC3)c(C)n1-c1ccccc1	12	-3%	?	91*	-24%	12%
CCOC(=O)c1ccc(NC(=S)NNC(C)(C)C)cc1	61*	0%	-6%	84*	-14%	42%
CCCCc1ccc(NC(=O)CC(C)(C)C)cc1	144*	-34%	?	164*	58%	26%
COCCNCC(=O)N1CCCCCC1	3	-1%	12µM*	30	-2%	8%
C=CCn1c(SCC(=O)NNC(=S)Nc2ccccc2)nnc1-c1ccccc1	-3	2%	-3%	19	13%	59%
N#Cc1cccc(NC(=O)c2cc(C3CCCCN3C(=O)c3cccs3)on2)c1 (centres undefined)	.	.	.	.	.	0%
CCN(CC)S(=O)(=O)c1ccc(C)c(NCC(=O)Nc2ccc(C#N)c(Cl)c2)c1	-4	-9%	5.2µM*	-5	?	-4%
C=CC[n+]1ccc(/C=C2\C=Cc3cc(C)ccc3N2CC)c2ccccc21	-5	-39%	-24%	-1	?	?
COc1cc(C(=O)NCCOc2ccccc2C)c(Br)c(OC)c1OC	2	-2%	407%	0	-7%	-2%
COc1ccc(/C=N/Nc2cc(C)nc(N3CCOCC3)n2)cc1	2	2%	2%	5	61%	0%
O=C(c1cccc(F)c1)N1CCN(Cc2ccc3c(c2)OCO3)CC1	5	9%	19%	.	?	5%
SMILES	CHX counter	SARS PLP yeast	Pf growth 96h	Shiga inhibitor	Pf growth 48h	AMA1 RON2 block
Cc1cc2cc3c(cc2nc1SCC(=O)N1c2ccccc2CC1C)OCO3 (centres undefined)	0	-24%	?	-4	?	-7%
COc1ccc([C@H]2N[C@]3(CCCN(Cc4ccc(C)cc4)C3=O)[C@H]3C(=O)N(C)C(=O)[C@@H]23)cc1	.	.	.	.	.	-3%
O=C(c1cccc(S(=O)(=O)N2CCOCC2)c1)N1CCCc2ccccc21	-3	3%	1%	-4	-29%	-4%
O=C(CSc1nnnn1C1CCCCC1)Nc1nc2c(s1)CCCC2	12	.	-17%	16	?	-19%
Cc1cnc(NCCc2ccccc2)s1	-1	1%	-12%	-7	?	-4%
Cc1cc(NC(=O)CN2C(=O)NC(c3ccccc3)(c3ccc(C)c(C)c3)C2=O)no1 (centres undefined)	.	0%	4.1µM*	.	?	-1%
CCOC(=O)C1(Cc2cccc(OC)c2)CCCN(CCO)C1 (centres undefined)	-2	1%	?	8	-19%	1%
Clc1ccccc1CN1CCNCC1	-2	-1%	8.3µM*	-25	21%	-3%
COc1ccc(C(NC(=O)/C=C/c2ccco2)c2ccc(OC)cc2)cc1	7	2%	2.3µM*	1	10µM*	-4%
CCCCCn1c(=O)[nH]c2cc(C(=O)Nc3ccc(OC)cc3)ccc2c1=O	-2	-1%	?	14	12%	6%
Cc1ccc(C(c2nnnn2CCc2ccccc2)N2CCSCC2)cc1 (centres undefined)	0	-1%	.	-1	?	-24%
Cc1ccc(C(=O)Nc2cccc3ccccc23)cc1	29*	3%	30%	35*	48%	6%
CCOC(=O)C1=C(COC(=O)C2(C)CC2(Cl)Cl)NC(=O)NC1c1ccccc1 (centres undefined)	-2	1%	-9%	-15	-27%	22%
CC(C)(C)OC(=O)NCCCCCO	27*	.	45%	27*	-7%	5%
O=C(NC1CCCC1)C(C1CC1)n1c(-c2cc3ccccc3[nH]2)nc2ccccc21 (centres undefined)	.	.	.	.	.	68%
Cc1cc(C)c2sc(N(CCCN(C)C)C(=O)c3ccc(S(=O)(=O)N4CCCc5ccccc54)cc3)nc2c1	.	-3%	?	.	9.3µM*	?
COc1ccc(C(=O)/C=C/c2ccc(N(C)C)cc2)c(OC)c1	26*	-2%	2.1µM*	30	?	-4%
CCOc1cc2c(cc1OCC)-n1cccc1C(c1c(O)cccc1OC)NC2 (centres undefined)	-2	3%	-28%	-11	13µM*	?
Cc1ccc(C(=O)Nc2ncc3c(n2)CC(c2ccco2)CC3=O)cc1 (centres undefined)	26*	-16%	-6%	130	55%	10%
Cc1ccc(OCCN2CCN(C(=O)CCC(=O)Nc3nnc(C(C)C)s3)CC2)cc1	8	12%	2.9µM*	4	10µM*	-4%
Cc1ccc(S(=O)(=O)Nc2ccc(NC(=O)Nc3cccc(C(F)(F)F)c3)cc2)cc1	-1	25%	?	-7	13µM*	2%
COC(=O)C1=C(c2cccc(OCc3ccccc3)c2)C[C@@H]2CC[C@H]1N2C(=O)NCc1cccc(F)c1	.	0%	?	.	8.3µM*	-7%
O=C(CCCn1c(SCC(=O)c2ccc(F)cc2)nc2ccccc2c1=O)NCc1ccccc1	-4	5%	10µM*	-26	.	1%
